Measurements published in PubChem BioAssay (NCI).
This is part of a sample that, as a whole, favours compounds with a hit. Of some 83,000 tested, about 20% had one in any assay.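 In brief: 96-well plates, 48 h treatment, single concentration, percent growth endpoint.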 Values without a mark were called inactive. Calls of active or inactive are those of the source. How the source made its calls: active means growth percent below 10; inactive means the rest.

System: HL-60(TB) leukemia
Test: NCI-60 one-dose screen, 48 h (100 = growth as untreated, 0 = no growth, -100 = all killed)
Details: 10 µM unless noted

SMILES	growth
Cc1ccc(=O)n(-c2ccc(Br)cc2F)c1	106%
CC(=O)c1ccc(Nc2nc(C(C)=O)c(C)s2)cc1	88%
O=S1(=O)NCCN1CCNc1nccc(-c2c(-c3cccc(O)c3)nc3sccn23)n1	111%
Cn1cc(-c2nc3c(F)cc4[nH]ncc4c3c3c2CCCC3)c(C(F)(F)F)n1	-11.2% (active)
O=C(Nc1ccc(-n2ccc3c(NC(=O)c4ccccc4)ncnc32)cc1)Nc1ccc(Cl)c(Cl)c1	62.1%
C/C(Cc1ccc(Cl)cc1)=C(\c1ccc(OCCCN(C)C)cc1)c1ccc(OC(=O)Cc2ccccc2)cc1	88.7%
O=C1NC(=O)C(c2cnc3ccccn23)=C1c1cn2c3c(cc(F)cc13)CN(C(=O)N1CCCCC1)CC2	48.1%
CC1=C(N2CCOCC2)C(N2CCOCC2)=C(C)C(=O)C1=O	97.3%
COc1ccc(OC)c(/C=C2\CCc3ccccc3C2=O)c1	16.9%
Cc1ccc2nc(NC(=O)CSc3nc(Cl)c(C#N)c(-c4ccccc4)n3)sc2c1	94.9%
Cc1[nH]c(-c2nc3ccccc3[nH]2)c(C)c1C(=O)NNc1ccc(Cl)cc1	103%
[O-][N+](=Nc1cccc(Cl)c1)c1cccc(Cl)c1	132%
Nc1nc2ncc(CNc3ccc(C(=O)NC(CCC(=O)NC(CCC(=O)NC(CCC(=O)NC(CCC(=O)NC(CCC(=O)O)C(=O)O)C(=O)O)C(=O)O)C(=O)O)C(=O)O)cc3)nc2c(=O)[nH]1 (stereo not given)	93.5%
C=CCn1c(SCC(=O)Nc2ccc(C(=O)/C=C/c3ccc(OC)cc3)cc2)nnc1-c1ccccc1	88.5%
CCN(CC)CCCC(C)Nc1c(C)cnc2cc(Cl)c(C)cc12 (stereo not given)	65.9%
CSC(SC)=C(C#N)c1nc2ccccc2s1	44.6%
CCOc1ccccc1/C=N\Nc1ccc(S(=O)(=O)c2ccc(N/N=C/c3ccccc3OCC)cc2)cc1	102%
Cc1cc(SC#N)ncn1	102%
CCOc1ccc(/C=C(\C#N)c2cc3ccccc3[nH]2)cc1	43.7%
CC(=O)OC/C=C(/C)C[P+](c1ccccc1)(c1ccccc1)c1ccccc1	44.9%

SMILES	growth
CCCCCC1CCCCN1C(=O)OCCCC (stereo not given)	102%
COCc1c(-c2ccc(NC(=O)Nc3cc(C(F)(F)F)ccc3F)c(F)c2)c2c(N)ncnn2c1CN1CCOCC1	-22% (active)
Cc1[nH]c(C(=O)Nc2ccc(C(=O)NCCN)cc2OC(C)C)c(Cl)c1Cl	-21.3% (active)
CC(=O)/C(=C/c1ccc([N+](=O)[O-])cc1)C(=O)c1ccccc1	41.9%
COc1ccc2nc3cc(Cl)ccc3c(Nc3cc(CN4CCCC4)c(O)c(CN4CCCC4)c3)c2n1	-20.4% (active)
Cc1nccc2c3ccc(OCc4cn(-c5ccccc5)nn4)cc3n(CCCc3ccccc3)c12	30.1%
COc1cccc(/C=C2\CCc3ccccc3C2=O)c1	63.2%
COc1ccc2nc(-c3ccc(-c4noc(-c5ccc(Cl)cc5)n4)cc3)[nH]c2c1	104%
CN1CCN(c2ccc(-c3ccc4ncc(C#N)c(Nc5ccc(F)c(Cl)c5)c4c3)cn2)CC1	38.1%
Cc1nc2c(O)cccc2cc1CO	81.7%
NCCCCCCNc1cc(-c2cccc(OC(F)(F)F)c2)nc2ccc(N3CCCC3)cc12	-60.2% (active)
C=C1C(=O)O[C@H]2[C@H]1CC/C(COC(=O)c1cc(OC)c(OC)c(OC)c1)=C\CC[C@@]1(C)O[C@@H]21	-65.1% (active)
CC1OC(n2c3ccccc3c3c4c(c5c6ccccc6[nH]c5c32)C(=O)N(CCN[C@H]2CCC[C@@H]2N)C4=O)CC(O)C1O (stereo not given in full)	54.3%
COc1ccc(C2C3=C(COC3=O)N(CCO)c3cc4c(cc32)OCCO4)cc1OC (stereo not given)	6.34% (active)
Oc1[nH]c2ccc(Cl)cc2c1/C=c1/ccc2c(c1)N=C(c1ccc(C(F)(F)F)cc1)N=2	75.1%
COc1ccc(/C=C/c2nc(N3CCOCC3)c3cc(F)c(F)cc3n2)cc1OC	-2.81% (active)
Cc1ccc2nc(NC(=O)CSc3nc(Nc4ccc([N+](=O)[O-])cc4)c(C#N)c(-c4ccccc4)n3)sc2c1	95.2%
Cc1cc(C2=NNC(=O)Cc3cc4c(cc32)OCCO4)cc(C)c1N	21.6%
CN1CCC(CNc2ccc3ncc(-c4cccc(OC(F)(F)F)c4)n3n2)CC1	-37.1% (active)
CCN(CC)CCCNC(=O)c1ccc(N)cc1	76.5%
